Assay results taken from publication PMC5540273 (PLoS ONE, 2017).

Tests used:
Conditions in all cases: concentration: 1 μM, replicates: in singlicate; n = 1
MAP4K4 = tested on: MAP4K4
MAP4K5 = tested on: MAP4K5
MAPKAPK2 = tested on: MAPKAPK2
MAPKAPK5 = tested on: MAPKAPK5
MARK1 = tested on: MARK1
MARK2 = tested on: MARK2
MARK3 = tested on: MARK3
MARK4 = tested on: MARK4
MAST1 = tested on: MAST1
MEK1 = tested on: T1, MEK1
T1 construct: gene MAP2K1

MEK2 = tested on: T2, MEK2
T2 construct: gene MAP2K2

MEK3 = tested on: T3, MEK3
T3 construct: gene MAP2K3

MEK4 = tested on: T4, MEK4
T4 construct: gene MAP2K4

MEK5 = tested on: T5, MEK5
T5 construct: gene MAP2K5

MEK6 = tested on: T6, MEK6
T6 construct: gene MAP2K6

MELK = tested on: MELK
MERTK = tested on: MERTK
MET = tested on: MET
MINK = tested on: T7, MINK
T7 construct: gene MINK1

MKK7 = tested on: MKK7
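Further: KINOMEscan kinase panel screen.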

Row | Compound | %Inh (MAP4K4) [%] | %Inh (MAP4K5) [%] | %Inh (MAPKAPK2) [%] | %Inh (MAPKAPK5) [%] | %Inh (MARK1) [%] | %Inh (MARK2) [%] | %Inh (MARK3) [%] | %Inh (MARK4) [%] | %Inh (MAST1) [%] | %Inh (MEK1) [%] | %Inh (MEK2) [%] | %Inh (MEK3) [%] | %Inh (MEK4) [%] | %Inh (MEK5) [%] | %Inh (MEK6) [%] | %Inh (MELK) [%] | %Inh (MERTK) [%] | %Inh (MET) [%] | %Inh (MINK) [%] | %Inh (MKK7) [%]
1 | CC(=O)Nc1nc2cnc(Nc3cc(NC(=O)c4cccc(CCC#N)c4)ccc3C)nc2s1 | 0 | 0 | 11 | 3 | 14 | 0 | 0 | 12 | 0 | 0 | 0 | 3 | 25 | 2 | 12 | 0 | 12 | 7 | 4 | 0
2 | CN1C(=O)C(Nc2ccc(Cl)c(C(=O)O)c2)=C(c2ccc(Cl)cc2)C1=O [SB-404290] | 0 | 0 | 23 | 12 | 0 | 27 | 0 | 13 | 42 | 0 | 21 | 3 | 26 | 0 | 0 | 4 | 11 | 0 | 10 | 0
3 | CC(C)(C)c1ccc(C(=O)Nc2cn3cc(Cl)ccc3n2)cc1 | 2 | 2 | 0 | 0 | 0 | 78 | 0 | 0 | 0 | 24 | 24 | 0 | 33 | 38 | 0 | 1 | 0 | 0 | 9 | 0
4 | COc1ccc(C2=C(Nc3cccc(C(=O)O)c3)C(=O)NC2=O)cc1 [SB-390765] | 0 | 0 | 0 | 20 | 3 | 8 | 0 | 0 | 30 | 13 | 15 | 15 | 7 | 40 | 0 | 11 | 11 | 0 | 8 | 8
5 | C[C@@H]1CCCCN1c1cc(-c2ccc3c(N)n[nH]c3c2)nc(N)n1 [GSK2258759] | 0 | 0 | 4 | 0 | 0 | 0 | 0 | 0 | 0 | 27 | 0 | 0 | 8 | 7 | 14 | 0 | 11 | 0 | 15 | 0
6 | COc1cccc(NC(=O)NC2CCN(c3ccnc(Nc4ccc(F)cc4)n3)C2)c1 (stereo not drawn) [GSK1379721] | 83 | 96.7 | 0 | 0 | 0 | 0 | 9 | 0 | 17 | 31 | 22 | 0 | 26 | 86 | 0 | 8 | 14 | 0 | 0 | 0
7 | Fc1cc(Cl)ccc1Nc1ccnc2cc(I)ccc12 [GW551191] | 28 | 0 | 19 | 0 | 0 | 0 | 11 | 0 | 0 | 0 | 0 | 0 | 46 | 75 | 0 | 16 | 30 | 8 | 51 | 0
8 | Cc1ccc(C(=O)Nc2ccc(Nc3ccnc4cc(-c5ccccn5)ccc34)cc2O)cc1.Cl [GW440146] | 0 | 70 | 18 | 0 | 0 | 0 | 2 | 4 | 0 | 0 | 0 | 0 | 19 | 100 | 0 | 0 | 33 | 0 | 36 | 0
9 | Cc1cc(N2Cc3ccccc3C2)nc(Nc2ccc(S(=O)(=O)N3CCOCC3)cc2)n1.Cl [GSK1669917] | 0 | 0 | 4 | 0 | 0 | 0 | 12 | 0 | 0 | 0 | 0 | 0 | 0 | 9 | 0 | 0 | 9 | 0 | 20 | 0
10 | CS(=O)(=O)c1ccc(-c2c(-c3ncn[nH]3)sc(N3CCOCC3)c2C#N)cc1 | 0 | 0 | 0 | 0 | 26 | 10 | 0 | 24 | 21 | 2 | 0 | 0 | 0 | 16 | 0 | 5 | 0 | 0 | 21 | 10
11 | CCn1c(-c2cccnc2O)nc2cnccc21 [SB-736715] | 0 | 0 | 16 | 0 | 0 | 15 | 0 | 0 | 13 | 0 | 0 | 14 | 0 | 11 | 0 | 1 | 26 | 0 | 0 | 0
12 | COc1cc(Nc2nccc(N3CCC(NC(=O)Nc4cc(C)ccc4C)C3)n2)cc(OC)c1OC (stereo not drawn) [GSK1379762] | 0 | 0 | 10 | 0 | 0 | 0 | 8 | 9 | 2 | 0 | 0 | 0 | 7 | 99.8 | 0 | 5 | 51 | 42 | 0 | 0
13 | Cc1csc(-c2nc(Nc3ccncc3)c3ccccc3n2)n1 [GW869640] | 14 | 0 | 0 | 3 | 25 | 13 | 0 | 38 | 60 | 13 | 17 | 38 | 29 | 47 | 0 | 24 | 0 | 30 | 55 | 10
14 | Cc1cccc(-c2nc(Nc3cccc(C(N)=O)c3)c3ccccc3n2)n1 [GW876019] | 0 | 0 | 0 | 0 | 0 | 0 | 45 | 0 | 11 | 97.2 | 27 | 14 | 0 | 20 | 0 | 24 | 11 | 19 | 5 | 0
15 | O=C(O)COc1ncnc2cc(-c3ccc4[nH]ncc4c3)sc12 | 0 | 6 | 0 | 9 | 8 | 20 | 0 | 14 | 0 | 5 | 7 | 17 | 37 | 38 | 0 | 21 | 0 | 1 | 12 | 0
16 | COc1cc2ncn(-c3cc(OCC4CCCO4)c(C(N)=O)s3)c2cc1OC (stereo not drawn) [GSK204607] | 6 | 4 | 0 | 0 | 0 | 0 | 0 | 0 | 2 | 24 | 9 | 0 | 5 | 99.3 | 0 | 0 | 10 | 0 | 27 | 0
17 | CC(C)(C)c1ccc(C(=O)Nc2cn3cc(-c4cccnc4)ccc3n2)cc1 | 15 | 0 | 0 | 0 | 36 | 27 | 0 | 38 | 0 | 3 | 36 | 13 | 0 | 95.4 | 32 | 33 | 26 | 0 | 52 | 0
18 | COc1cc2ncnc(Nc3ccc4nc(-c5ccccc5)[nH]c4c3)c2cc1OC.Cl [GW282450] | 0 | 0 | 24 | 0 | 0 | 0 | 0 | 0 | 0 | 0 | 0 | 3 | 21 | 90 | 0 | 7 | 0 | 0 | 1 | 0
19 | O=C(Nc1ccccc1)Nc1cccc(Oc2ccc3nccn3n2)c1 | 0 | 0 | 0 | 0 | 2 | 39 | 0 | 9 | 0 | 0 | 0 | 0 | 0 | 37 | 0 | 0 | 4 | 0 | 13 | 0
20 | COc1ccccc1CNC(=O)c1cc(C(=O)c2ccccc2C)c[nH]1 [GSK364507] | 6 | 0 | 26 | 0 | 89 | 0 | 0 | 50 | 0 | 0 | 0 | 0 | 41 | 36 | 0 | 0 | 0 | 0 | 0 | 0
21 | CC1=C(C(=O)Nc2cc3cn[nH]c3cc2F)C(c2ccc(C(F)(F)F)cc2)CC(=O)N1 (stereo not drawn) [GSK429286] | 59 | 75 | 21 | 0 | 0 | 0 | 0 | 0 | 0 | 0 | 0 | 23 | 15 | 8 | 0 | 0 | 13 | 0 | 0 | 48
